The test system of the assay is Bacteroides uniformis. The assay is described as follows: growth AUC relative to DMSO control (median of replicates) (fraction); higher = more growth (less inhibition), active = hit call of the paper. The note with it: 20 µM; 24 h. An outline of the steps:
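Gut bacterial monocultures in mGAM were treated with 20 µM compound (1% DMSO) and grown anaerobically at 37 °C in round-bottom 96-well plates from OD600 0.05. OD600 was read hourly for 24 h, with the minimum OD set to 0. Area under the growth curve was normalised to the plate median of solvent-only wells, or to row and column medians on the industrial chemical plate. Each value is the median of three biological replicates, each grown on a separate day.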
Regarding `Nc1cccc(O)c1`, the “growth AUC” value was 1.03 (inactive). Then `CCc1cccc(C)c1NC(C)C(=O)O` (racemic), with 0.996 (inactive); and `CCc1ccc(C(c2ccc(CC)cc2)C(Cl)Cl)cc1`, with 1.02 (inactive). As to `CC(C)N(C(=O)CS(=O)CC(=O)O)c1ccc(F)cc1` (centres undefined), the “growth AUC” value is 0.958 (inactive). In the case of `O=[N+]([O-])c1ccc(Oc2c(Cl)cc(Cl)cc2Cl)cc1` it was 0.914 (inactive); in that of `CCOC(=O)c1nc(C(Cl)(Cl)Cl)n(-c2ccc(Cl)cc2Cl)n1`, 0.968 (inactive). In the case of `Cc1ccc2c(c1)[C@H](Nc1nc(N)nc(C(C)F)n1)[C@@H](C)C2` (some centres undefined) it was 0.948 (inactive); in that of `CCCCCCCC(=O)Oc1c(Br)cc(C#N)cc1Br`, 0.983 (inactive); in that of `CCNc1nc(N)[nH]c(=O)n1`, 1.02 (inactive).

Regarding `CN(C)C(=O)Nc1cc(C(C)(C)C)on1`, the “growth AUC” value is 1.01 (inactive). Take `O=C(NC(=O)c1c(F)cccc1F)Nc1cc(C(F)(F)F)cc(C(F)(F)F)c1Cl`: the “growth AUC” value was 0.96 (inactive).

Regarding `COC(=O)CSc1cc(N=c2sc(=O)n3n2CCCC3)c(F)cc1Cl`, the “growth AUC” value is 0.988 (inactive). In the case of `CCN(Cc1c(F)cccc1Cl)c1c([N+](=O)[O-])cc(C(F)(F)F)cc1[N+](=O)[O-]` it was 1.03 (inactive). In the case of `CCNC(=O)[C@@H](C)OC(=O)Nc1ccccc1` it was 0.969 (inactive). Then `CON=C(Cc1cccnc1)c1ccc(Cl)cc1Cl`, with 0.921 (inactive); and `COC(=O)Nc1ccc(Cl)c(Cl)c1`, with 0.966 (inactive).

For `CC[N+](CC)(CC(=O)Nc1c(C)cccc1C)Cc1ccccc1.O=C([O-])c1ccccc1`, the “growth AUC” value was 0.993 (inactive). In the case of `CC(C)(C)[C@@H](O)[C@@H](Cc1ccc(Cl)cc1)n1cncn1` (mixture of isomers) it was 0.966 (inactive); in that of `COCC(=O)N(c1c(C)cccc1C)C(C)C(=O)O` (centres undefined), 0.997 (inactive); in that of `COC(=O)c1ccccc1S(=O)(=O)NC(=O)n1nc(OCC(C)O)n(C)c1=O` (centres undefined), 1.03 (inactive). In the case of `CCOC(=O)Cc1[nH]nc2ccc(Cl)cc12` it was 1.01 (inactive).

With `CCCCCCCC/C=C\CCCCCCCC(N)=O`, the “growth AUC” value is 0.998 (inactive). Then `COC1CCC2(CC1)NC(=O)C(c1cc(C)ccc1C)=C2OC1OC(CO)C(O)C(O)C1O` (centres undefined), with 1.02 (inactive); and `COC(=O)c1ccc(C(F)(F)F)nc1S(=O)(=O)[N-]C(=O)Nc1nc(OC)cc(OC)n1.[Na+]`, with 0.978 (inactive).

Take `COC1CCC2(CC1)NC(=O)C(c1cc(C)ccc1C)=C2O` (centres undefined): the “growth AUC” value was 1.01 (inactive). In the case of `O=C(Nc1ccc(O)cc1-c1ccc(Cl)cc1)c1cccnc1Cl` it was 1 (inactive). In the case of `Cc1nn(C)c(F)c1C(=O)Nc1ccccc1C(C)CC(C)C` (centres undefined) it was 0.947 (inactive); in that of `O=C(NCc1ncc(C(F)(F)F)cc1Cl)c1c(Cl)cccc1Cl`, 1.02 (inactive). On to `CC1COc2ccccc2N1C(=O)C(Cl)Cl` (centres undefined), for which the “growth AUC” value was 0.985 (inactive). `CCc1cccc(C)c1NC(=O)C(=O)O`: the “growth AUC” value was 1 (inactive). Then `Cc1[nH]oc(=O)c1N=Nc1ccccc1Cl`, with 1.02 (inactive); and `COc1ccccc1C(=O)NS(=O)(=O)c1ccc(C(=O)NC2CC2)cc1`, with 0.999 (inactive); and `O=C(O)c1ccc(Cl)cc1Cl`, with 0.977 (inactive). In the case of `CCCCCCCC/C=C\CCCCCCCCCCCCC` it was 0.997 (inactive). Then `COC(=O)COc1ccc(Cl)cc1C`, with 1.01 (inactive); and `CC(C)OC(=O)N[C@H](C(=O)N[C@H](C)c1nc2ccc(F)cc2s1)C(C)C`, with 0.93 (inactive).

For the molecule `CCNc1nc(N)nc(Cl)n1`, the “growth AUC” value is 1.02 (inactive). For the molecule `Cc1nn(C)c(OCC(=O)c2ccccc2)c1C(=O)c1ccc(Cl)cc1Cl`, the “growth AUC” value was 0.852 (inactive). Then `Cc1cc(C)c(C2=C(O)C3(CCCC3)OC2=O)c(C)c1`, with 0.989 (inactive).

Source of the values: the supplement of paper PMC12669032.
